Screens from PubChem BioAssay.
TLR9-MyD88 inh: inhibitors of human TLR9-MyD88 binding; inhibition, % at 4.98 µM; AID 504734; 340,000 compounds, 0.21% hits; CHO BLA complementation TLR9-MyD88, CCF4 FRET ratio; Q9NR96+Q99836;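 active = inhibition above the mean over all tested compounds plus 3 SD, cut at about 21% in these data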;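 also: 0% = DMSO only wells and 100% = clavulanate BLA inhibitor control wells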
Granule exo inh: blocks lytic granule exocytosis | AID 651702 | inhibition, % at 10 µM | 360,000 compounds, 0.66% hits | TALL-104 LAMP-1 surface exposure, flow cytometry; cells stimulated with thapsigargin and PMA;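 active = inhibition above about 55%, limit read from the data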
NOD2-RIPK2 inh: blocks binding of human NOD2 to RIPK2; inhibition, % at 4.98 µM; CHO BLA complementation NOD2-RIPK2, CCF4 ratio; 360,000 compounds, 0.38% hits; AID 624267; O43353; in the data active = inhibition above about 21%;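 also: 0% = vehicle only and 100% = reference blocker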
Target sequence (O43353 whole entry, looked up): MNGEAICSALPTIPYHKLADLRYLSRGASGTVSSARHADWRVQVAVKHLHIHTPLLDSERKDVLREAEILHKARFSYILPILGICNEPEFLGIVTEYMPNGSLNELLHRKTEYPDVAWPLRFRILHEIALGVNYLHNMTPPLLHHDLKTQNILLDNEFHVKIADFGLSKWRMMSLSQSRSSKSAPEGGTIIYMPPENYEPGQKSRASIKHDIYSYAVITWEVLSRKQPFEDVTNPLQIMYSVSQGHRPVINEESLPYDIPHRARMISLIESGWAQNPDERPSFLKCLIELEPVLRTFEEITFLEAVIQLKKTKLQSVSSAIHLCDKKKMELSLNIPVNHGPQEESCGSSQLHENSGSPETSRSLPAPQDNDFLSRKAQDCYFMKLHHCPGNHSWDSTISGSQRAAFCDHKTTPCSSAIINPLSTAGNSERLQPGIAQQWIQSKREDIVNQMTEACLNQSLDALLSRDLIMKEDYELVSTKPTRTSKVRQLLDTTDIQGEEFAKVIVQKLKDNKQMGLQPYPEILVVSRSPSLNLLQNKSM
TLR4 MyD88 comp: TLR4-MyD88 interaction inhibition in cells | O00206+Q99836 | HeLa CL3-4 TLR4/MyD88 BLA complementation, FRET ratio | inhibition, % at 8.4 µM | 200,000 compounds, 0.18% hits | AID 861; in the data active = inhibition above about 25%;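 also: 0% = vehicle and 100% = reference inhibitor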
PRMT1 FP inh: inhibitors of human PRMT1. Q99873. recombinant PRMT1, activity-based probe fluorescence polarization. inhibition, % at 2.79 µM. 370,000 compounds, 1.3% hits. AID 652257;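 active = inhibition above about 21% made by adding two undisclosed values, limit read from the data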
ABHD5 PLIN5 PPI: ABHD5-PLIN5 protein interaction inhibition; Split G. princeps luciferase complementation, luminescence, 4 h; 360,000 compounds, 0.78% hits; inhibition, % at 4 µM;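 active = inhibition above the mean inhibition across every tested compound plus 3 SD, cut at about 22% in these data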;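 also: 0% = DMSO only wells and the 100% control is not disclosed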
PRMT1 confirm: PRMT1 (human) inhibition, FP confirmation | shares compounds with PRMT1 FP inh | recombinant His-PRMT1, activity-based probe fluorescence polarization | inhibition, % at 2.79 µM | 3,300 compounds, 42% hits | AID 687036;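 active = mean inhibition across replicates above the hit cutoff derived for the earlier primary screen, cut at about 22% in these data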
* = called active by the depositor; . = no result shown; ! = not active in a repeat. Most compounds without a hit are left out; they make up all but 2.6% or so of the library.

SMILES	TLR9-MyD88 inh	Granule exo inh	NOD2-RIPK2 inh	TLR4 MyD88 comp	PRMT1 FP inh	ABHD5 PLIN5 PPI	PRMT1 confirm
COc1cccc2c1C(=O)c1c(O)c3c(c(O)c1C2=O)CC(O)(C(C)=NO)CC3OC1CC(N)C(O)C(C)O1 (stereo unspecified)	-4	-12	-4	.	145*	-4	139*
CCOc1ccccc1N=C1SCCCN1C	3	1	-7	11	4	-4	.
CN(C)[C@@H]1C(=O)C(C(N)=O)=C(O)[C@@]2(O)C(=O)C3=C(O)c4c(O)ccc(Cl)c4[C@@](C)(O)C3C[C@@H]12 (stereo partly specified)	17	1	-1	0	27*	-3	8
CNC(=O)CSP(=S)(OC)OC	-1	3	-19	.	32*	-12	29*
COc1ccc(CN2CCN(C(=O)Cc3ccccc3)CC2)cc1Br	2	5	-1	.	-2	1	.
COC(=O)C1=C(c2ccc(OCc3ccccc3)cc2)C[C@@H]2CC[C@H]1N2C(=O)NCc1ccc(F)cc1	-3	10	-1	.	0	-3	.
N#C/C(=C\c1ccc(O)cc1)C(=O)O	6	-3	-15	.	3	1	.
CCOC(=O)c1c(C)n(Cc2ccccc2)c2ccc(OCC(O)CN3C(=O)CNC3=O)cc12 (stereo unspecified)	-5	1	-11	-7	0	1	.
O=C(O)c1ccccc1-c1ccc(C=C2C(=O)N(c3ccccc3)C(=S)N(c3ccccc3)C2=O)o1	8	22	10	.	39*	-2	59*
CCOc1cccc(=NC2CCCCC2)c2c(C)n(C)c(C)c12	.	43	-7	.	47*	8	4
C=CCn1c(O)c(C(C)=NCc2ccc3c(c2)OCO3)c(=O)[nH]c1=O	0	-16	8	.	-3	-5	.
N#Cc1c(/N=C/C2C(=O)NC(=S)NC2=O)sc2c1CCCC2	0	-2	-6	7	26*	-27	7
CCOP(=O)(OCC)C(O)c1ccc(OC)c(OC)c1 (stereo unspecified)	1	5	0	5	0	8	.
COc1ccc(N2C(=O)/C(=C/c3ccc(OC)c(OC)c3)C(=O)NC2=S)cc1	4	4	4	.	41*	-12	49*
O=C(O)Cn1cc(/C=C2\C(=O)NC(=O)N(Cc3ccco3)C2=O)c2ccccc21	-2	-2	-5	7	27*	10	20
Cc1ccc(OP2(=O)Nc3cc(C)c(C)cc3S2)cc1 (stereo unspecified)	-4	-1	1	.	67*	0	60*
O=CC(Br)P(=O)(N1CCOCC1)N1CCOCC1 (stereo unspecified)	.	-4	4	.	26*	-10	31*
CCOC(=O)CC[C@@H]1CC[C@]2(CCCN(Cc3ccncc3)C2)O1	.	.	.	.	2	.	.
O=[N+]([O-])c1ccc(N2CCCCCC2)c2nonc12	2	2	6	.	89*	7	95*
Nc1cc(Cl)cc(Cl)c1	3	1	-6	.	-2	-9	.
COC(=O)C(O)(c1ccc(NC(=O)c2cccs2)cc1)C(F)(F)F (stereo unspecified)	.	-4	-7	.	-1	-5	.
CCc1ccc(/C=C(/C#N)C(N)=S)cc1	5	-5	1	2	30*	-8	5
NN=C(N)N	-2	-2	-1	.	-3	4	.
NC(=S)/N=C/c1c(O)[nH]c(=O)[nH]c1=O	-6	-14	4	-7	34*	5	4
O=C(COC(=O)Cc1ccccc1)NNC(=O)c1ccc([N+](=O)[O-])cc1	7	-4	-5	.	2	0	.
SMILES	TLR9-MyD88 inh	Granule exo inh	NOD2-RIPK2 inh	TLR4 MyD88 comp	PRMT1 FP inh	ABHD5 PLIN5 PPI	PRMT1 confirm
N#CC1c2ccccc2-n2nncc2CN1C(=O)c1ccccc1F (stereo unspecified)	.	4	10	.	-1	-5	.
c1ccc(Cc2cnc(N3CCNCC3)nc2)cc1	.	.	.	.	45*	.	13
CNCC(O)c1ccc(O)cc1 (stereo unspecified)	.	-1	-18	5	-6	5	.
CN1C(=O)NC(=O)/C(=C/c2ccc(C(=O)O)cc2)C1=O	13	-7	-2	.	31*	15	6
S=P(NCCNP(=S)(N1CC1)N1CC1)(N1CC1)N1CC1	3	-18	18	.	58*	4	-4
COc1cc(N2CCOCC2)ccc1/C=C1\C(=O)NC(=O)N(C2CCCCC2)C1=O	1	-4	2	8	26*	-17	7
CCCCN1C(=O)/C(=C/C=C/c2ccco2)C(=O)NC1=S	2	3	8	0	39*	-5	44*
NN=C1C(Cl)=C(Cl)C(Cl)=C1Cl	0	-2	11	.	26*	4	7
CN(C)C1C(=O)C(C(N)=O)=C(O)C2(O)C(=O)C3=C(O)c4c(O)cccc4C(C)(O)C3CC12 (stereo unspecified)	-4	3	-10	.	.	-5	.
CCc1ccc(N2C(=O)NC(=O)/C(=C\C=C\c3ccco3)C2=O)cc1	4	76*	15	.	27*	22*	6
COC(=O)c1ccccc1OP(=O)(c1cccc([N+](=O)[O-])c1)c1cccc([N+](=O)[O-])c1	8	-4	-6	.	5	2	.
CCOC(=O)c1c(/N=C/C2C(=O)NC(=S)NC2=O)sc2c1CCC2	.	13	-2	7	.	-19	.
CCC1(CCc2ccncc2)C(=O)NC(=O)NC1=O	4	1	-2	5	2	0	.
Cc1cccc(N2CCc3c2nc2ccccc2c3N)c1	-1	-4	-2	4	33*!	-19	8
CC(C)C[C@H](NP(=O)(O)O[C@@H]1O[C@@H](C)[C@H](O)[C@@H](O)[C@H]1O)C(=O)N[C@@H](Cc1c[nH]c2ccccc12)C(=O)O	2	-4	9	.	-4	0	.
CCOC(=O)C1SC2(C(F)(F)F)CC1(O)c1c(C)cc(C)nc1O2 (stereo unspecified)	-16	-1	-6	-22	73*	-7	63*
CN(C)C(=S)SSC(=S)N(C)C	3	41	-13	1	87*	-6	102*
N#CSCC(=O)N1c2ccccc2CCc2ccccc21	7	18	11	-8	58*	2	50*
S=P(NCCSCc1ccccc1)(N1CC1)N1CC1	-3	20	-7	.	29*	1	-3
N#CCN1CCN(c2ccc(C(F)(F)F)cc2)CC1	-2	-3	0	-10	-1	-3	.
CN1C(=O)NC(=O)/C(=C/c2ccc([N+](=O)[O-])s2)C1=O	-5	29	-4	.	31*	-12	58*
CC[C@H]1C2C[C@H]3[C@@H]4N(C)c5ccccc5C45C[C@H](C2[C@H]5O)N3[C@@H]1O (stereo partly specified)	-2	-2	-7	.	6	-7	.
